Bioassay records deposited in PubChem by National Center for Advancing Translational Sciences (NCATS).
Shown are actives, neighbours in structure and some others; about 9.2% of the full set was active somewhere.
SMN2 splice enh = qHTS Assay for Enhancers of SMN2 Splice Variant Expression | HEK293 SMN2-luciferase splicing reporter, luminescence, 30-36 h | Potency, µM (highest dose often 46.1 µM), inactives show at the highest dose activity change, positive = activation, usual class: activators | 210,000 tested, 2.8% active | AID 1458, 2008; note: % of control where 0% means no effect; nearly all actives have a fitted effect of over 55% in size
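HEK293 cells carry an SMN2 […]–luciferase reporter in which exon 7 inclusion puts luciferase in frame. Cells were plated 10-12 h before compound addition, then incubated 30-36 h at 37C. ONE-Glo luminescence was read; sodium butyrate at 4.5 mM final served as control.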
ELG1 DNA repair = qHTS screen for small molecules that inhibit ELG1-dependent DNA repair in human embryonic kidney (HEK293T) cells expressing luciferase-tagged ELG1; 330,000 tested, 2.3% active; HEK293T ELG1-luciferase reporter, luminescence, 16 h; DNA damage induced by 5-fluorouridine; Potency, µM (highest dose often 46.1 µM), without a hit: at the highest dose activity change, negative = inhibition, usual class: inhibitors; note: % is set by controls: 0 for no effect and ±100 for the full control effect; nearly all actives have a fitted effect of over 55% in size
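Cells (2,000 per well) received 5-fluorouridine plus test compound or DMSO and were incubated 16 hr at 37 °C, 5% CO2. Luciferase activity was read by luminescence 30 min after ONE-Glo addition; signal suppression marked inhibition of damage-induced ELG1 function.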
ELG1 genotox = qHTS screen for small molecules that induce genotoxicity in human embryonic kidney (HEK293T) cells expressing luciferase-tagged ELG1; HEK293T ELG1-luciferase reporter, luminescence, 16 h; Potency, µM (series often up to 46 µM), for the others: top-dose activity change, positive = activation, usual class: activators; 330,000 tested, 1.3% active; note: % of control where 0% means no effect; nearly all actives have a fitted effect of over 60% in size
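Reporter readout depends on ELG1 protein level, which increases with genetic stress. After 16 hr compound exposure at 37 °C, luciferase activity was quantified using ONE-Glo.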
Rab9 prom act = qHTS Assay for Rab9 Promoter Activators; Huh7 Rab9 promoter-luciferase reporter, luminescence, 24 h; Potency, µM (top dose mostly 9.22 µM), inactives show at the top dose activation, negative = inhibition, hits mostly activators; 320,000 tested, 2.8% active; AID 485297, 2010; note: % of control where 0% means no effect; nearly all actives have a fitted effect of over 60% in size
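Huh7 cells stably carrying Rab9 promoter–luciferase reporter, plated 1500 cells/well, compound added after 2 h and incubated 24 h at 37 °C; luciferase luminescence then read after 10 min with detection reagent.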
FLuc counter = qHTS profiling assay for firefly luciferase inhibitor/activator using purifed enzyme and Km concentrations of substrates (counterscreen for miR-21 project); Luciferin 4-monooxygenase (Photinus pyralis), P08659; purified FLuc, Km substrates, luminescence inhibition; Potency, µM (series often up to 57.5 µM), for inactives: top-dose activity change, negative = inhibition, actives largely listed as inhibitors; 360,000 tested, 6.9% active; AID 588342, 2011;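 note: plate controls were vehicle for no effect and reference inhibitor for full effect; nearly all actives have a fitted effect of over 55% in size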
Target sequence (P08659 whole entry, looked up): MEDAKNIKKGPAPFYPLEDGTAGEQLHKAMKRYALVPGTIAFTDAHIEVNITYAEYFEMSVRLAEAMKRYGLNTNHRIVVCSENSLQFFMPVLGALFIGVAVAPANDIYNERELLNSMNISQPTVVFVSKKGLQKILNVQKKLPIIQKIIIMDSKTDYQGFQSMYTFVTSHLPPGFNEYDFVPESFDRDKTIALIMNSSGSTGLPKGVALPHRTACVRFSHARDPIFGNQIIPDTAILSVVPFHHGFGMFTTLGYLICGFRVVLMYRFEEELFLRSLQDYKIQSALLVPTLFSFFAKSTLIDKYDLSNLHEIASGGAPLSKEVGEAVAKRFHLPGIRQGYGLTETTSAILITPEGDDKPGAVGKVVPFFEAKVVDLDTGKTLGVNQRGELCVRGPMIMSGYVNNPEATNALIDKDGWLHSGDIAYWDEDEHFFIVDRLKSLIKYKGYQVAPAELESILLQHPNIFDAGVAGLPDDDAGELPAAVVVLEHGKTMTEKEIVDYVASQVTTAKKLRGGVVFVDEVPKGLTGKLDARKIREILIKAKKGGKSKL
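Biochemical qHTS of compounds, final roughly 60 µM downward over six points, against 10 nM purified firefly luciferase using Km concentrations of substrates (10 uM D-luciferin, 10 uM ATP) in Tris acetate pH 7.5 buffer; luminescence output.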
NPC1 promoter act = qHTS Assay for NPC1 Promoter Activators | Potency, µM (doses to about 9.22 µM), without a hit: at the top dose activation, actives largely listed as activators | AID 485313, 2010 | 320,000 tested, 2.4% active | Huh7 NPC1 promoter luciferase reporter, 24 h; note: % of control where 0% means no effect; nearly all actives have a fitted effect of over 60% in size
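Stably transfected Huh7 (NPC1 promoter→luciferase), 1500 cells/well in Opti-MEM + 10% FBS, 2 h settle, then compound 24 h at 37 °C. Luminescence after 10 min with Amplite reagent.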
* marks the source's active call; other numbers are inactive results; ! = a repeat was not active. Calls come from the whole dose curve; as a rule, active = well fitted curve in the direction sought with a large enough effect; inconclusive = small, poorly fitted or top-dose-only effect, or another doubt; inactive = no such curve, though single readings can be large; an effect the other way counts as inactive or inconclusive. Potency is the fitted concentration of half-maximal effect.

For CCN(CC)CCN1C(=O)C2C(C(=O)Nc3cccc(C)c3)C3C=CC2(O3)C1C(=O)NC1CCCC(C)C1C (centres undefined) the results were ELG1 DNA repair 0%, ELG1 genotox -5%, Rab9 prom act 2%, FLuc counter -1% and NPC1 promoter act -3%.
For COc1ccc(Cl)cc1S(=O)(=O)N(C)CC(=O)NCc1ccccn1 the results were ELG1 DNA repair 0%, ELG1 genotox 0%, Rab9 prom act 1%, FLuc counter 1% and NPC1 promoter act 0%.
`O=C(Nc1ccccc1)c1ccc(NCC2CCCO2)c([N+](=O)[O-])c1` (centres undefined) gave SMN2 splice enh 18µM*, ELG1 DNA repair inconclusive, ELG1 genotox 14%, Rab9 prom act inconclusive, FLuc counter inconclusive and NPC1 promoter act inconclusive.
For Cc1ccc(S(=O)(=O)c2nc(-c3ccc(Cl)cc3)oc2N2CCCCCC2)cc1 the results were SMN2 splice enh 2% and FLuc counter -5%.
For Cc1cc(=O)[nH]c(N/N=C/c2ccc(-c3ccc(F)cc3)o2)n1 the results were ELG1 DNA repair inconclusive, ELG1 genotox 9%, Rab9 prom act inconclusive, FLuc counter 6µM* and NPC1 promoter act 26%.
CCOC(=O)C1(Cc2ccccc2Cl)CCN(C(=O)CN2CCOC2=O)CC1 was read as ELG1 DNA repair inconclusive, ELG1 genotox inconclusive, Rab9 prom act 3.5µM*, FLuc counter 11µM* and NPC1 promoter act inconclusive.
For Cc1ccccc1C(=O)Nc1nnc(S(=O)(=O)N2CCc3ccccc32)s1 the results were FLuc counter 2%.
For Cc1ccc(N(C)C(=O)CCS(=O)(=O)c2cc3c(cc2Cl)NC(=O)CO3)cc1 the results were ELG1 DNA repair 13%, ELG1 genotox 1%, Rab9 prom act 2%, FLuc counter 1.7µM*! and NPC1 promoter act 1%.
`COc1ccc(NS(=O)(=O)c2ccc3nc(COc4ccc5ccccc5c4)[nH]c3c2)cc1` gave ELG1 DNA repair 23µM*, ELG1 genotox -6%, Rab9 prom act 2%, FLuc counter -7% and NPC1 promoter act 0%.
CCOc1ccc(NC(=O)Nc2cccc(C(=O)O)c2)cc1 was read as SMN2 splice enh 2µM*, ELG1 DNA repair inconclusive, ELG1 genotox -14%, Rab9 prom act 0.089µM*, FLuc counter 0.027µM* and NPC1 promoter act inconclusive.
For CCOc1ccc(OCCCCn2cnc3ccccc3c2=O)cc1 the results were SMN2 splice enh -11%, ELG1 DNA repair 16µM*, ELG1 genotox -4%, Rab9 prom act -4%, FLuc counter -10% and NPC1 promoter act 6%.
CCc1ccc(CN2CCC(n3nccc3NC(=O)c3cccc(F)c3)CC2)cc1 was read as ELG1 DNA repair -1%, ELG1 genotox -13%, Rab9 prom act -6%, FLuc counter 3% and NPC1 promoter act -6%.
COc1ccccc1N1CCN(C(=O)CCn2cnc3onc(-c4ccc(F)cc4)c3c2=O)CC1 was read as FLuc counter -6%.
Screening CN(CCO)c1c2c(nc3cc(-c4cccc(F)c4)nn13)CCCC2 returned SMN2 splice enh 23%, ELG1 DNA repair inconclusive, ELG1 genotox inconclusive, Rab9 prom act 3.5µM*, FLuc counter 24µM* and NPC1 promoter act 3.5µM*.
Screening CC(=O)N1c2ccccc2CC1C(=O)N1CCN(c2ccccc2F)CC1 (centres undefined) returned FLuc counter -5%.
`COc1ccc(CCN(Cc2cccs2)S(=O)(=O)c2ccc(-n3cnnn3)cc2)cc1OC` gave SMN2 splice enh -64%, ELG1 DNA repair 16µM*, ELG1 genotox -11%, Rab9 prom act -5%, FLuc counter 4% and NPC1 promoter act -5%.
